Source: PubChem BioAssay AID434970 (Sanford-Burnham Center for Chemical Genomics, 2010)
In all, about 11,000 compounds went through this assay and about 310 (2.8%) were called active. Cut-off read from the data, not from the text of the source: active = activity change below about -85%; inactive = the rest. The entries come from a sample that favours actives as a whole.

What follows are molecules tested on intestinal alkaline phosphatase [Mus musculus] (assay: mouse intestinal phosphatase enzyme activation – biochemical, luminescence, single concentration, confirmation (AID 434970)). Conditions: purified mouse IAP, CDP-Star luminescence, 30 min, at 10 µM; activation factor: measured here: IAP activation factor, stronger effect = higher value; activity change, negative = activation: stronger effect = lower value.

Row | Structure (SMILES) | activation factor | activity change, negative = activation
1 | CSCC[C@H](NC(=O)C1CCN(S(=O)(=O)c2ccc(C)cc2C)CC1)c1nc2ccccc2[nH]1 | 2.02 | -102% (active)
2 | Cn1nc(C(=O)Nc2cccc(C(F)(F)F)c2)ccc1=O | 1.13 | -12.9% (inactive)
3 | Cc1ccc(S(=O)(=O)N2C[C@@H]3[C@H]4CC[C@H](C4)[C@@H]3[C@@H](C)[C@@H]2c2ccn([Si](C(C)C)(C(C)C)C(C)C)c2)cc1 | 0.986 | 1.35% (inactive)
4 | CN(c1ccccc1C(=O)NCc1ccccn1)S(C)(=O)=O | 1.03 | -3.4% (inactive)
5 | C#CCOCCOCCOCCNc1nc(N2CCN(C(=O)CCCCCCCCCCNC(=O)[C@H]([C@@H](C)CC)n3cc(CCCCN=C(N)N)nn3)CC2)nc(N2CCN(C(=O)CCCCCCCCCCNC(=O)[C@H](CO)n3cc(CCCSC)nn3)CC2)n1 | 15.4 | -1440% (active)
6 | COc1ccc(C(=O)NCC(C)C)c(OC)c1 | 0.893 | 10.7% (inactive)
7 | COc1ccc(-c2cc(C(=O)Nc3cc(C)nn3-c3ccccc3)no2)cc1 | 0.921 | 7.9% (inactive)
8 | O=C(CCCc1ccccc1)Nc1ccnn1C1CCN(Cc2ccc(Cl)cc2)CC1 | 2.18 | -118% (active)
9 | C[C@H](CO)N1C[C@H](C)[C@@H](CN(C)C(=O)Nc2ccccc2)Oc2ccc(NC(=O)NC3CCCCC3)cc2C1=O | 1.47 | -46.7% (inactive)
10 | O=C(CN(Cc1ccccc1F)C(=O)Cn1nnc(-c2cccs2)n1)NC1CCCCC1 | 1.22 | -22.1% (inactive)
11 | O=C(c1ccc(F)cc1)N1CCN(c2cc(=O)[nH]nc2-c2ccccc2)CC1 | 1.17 | -17.4% (inactive)
12 | CCOP(=O)(OCC)C(NC(=O)Nc1ccc(C)c(Cl)c1)c1ccccc1 (stereo not given) | 2.59 | -159% (active)
13 | CC1N(O)C(C)(C)C(c2ccccc2)=[N+]1[O-] (stereo not given) | 1.08 | -7.85% (inactive)
14 | CC(=O)Nc1ccc(NS(C)(=O)=O)cc1 | 0.891 | 10.9% (inactive)
15 | O=C(NCc1ccccc1)c1cc2nc(C3CC3)cc(C(F)(F)F)n2n1 | 0.96 | 4% (inactive)
16 | Cc1nnc(SCCC(C)C)[nH]c1=O | 1.13 | -12.6% (inactive)
17 | C=C(C)c1cccc(C(C)(C)NC(=O)NC(c2ccccc2)c2ccc(OC)cc2)c1 (stereo not given) | 4.59 | -359% (active)
18 | O=C1CN=C(Nc2ccccc2Cl)N1Cc1ccc2c(c1)OCO2 | 1.07 | -7.1% (inactive)
19 | C=CCNc1nc(Nc2ccc(OC)cc2)nc(OC)n1 | 0.992 | 0.8% (inactive)
20 | CCOc1ccc(CC(=O)OCN2C(=O)c3ccccc3C2=O)cc1 | 0.926 | 7.35% (inactive)

Row | Structure (SMILES) | activation factor | activity change, negative = activation
21 | Cc1cc(NC(=O)Nc2cccc(Cl)c2)n(-c2ccccc2)n1 | 1.97 | -97.1% (active)
22 | COc1ccc(-n2ncc3c(=O)n(CC(=O)N4c5ccccc5CC4C)cnc32)cc1 (stereo not given) | 1 | -0.2% (inactive)
23 | Cc1ccc2c(c1)N(CCC(=O)NCc1cccs1)C(=O)C(C)O2 (stereo not given) | 1.03 | -2.7% (inactive)
24 | CC(C)Oc1cccc(C(=O)Nc2ccc(N3CCN(S(C)(=O)=O)CC3)cc2)c1 | 1.1 | -10.2% (inactive)
25 | Cc1ccc(NC(=O)C2CCN(C(=O)NC3CCCCC3)CC2)c(C)c1 | 1.02 | -1.95% (inactive)
26 | CC1(C)Cc2noc(N)c2C(C)(C)N1OC(=O)c1cccs1 | 1.04 | -3.75% (inactive)
27 | O=C(N1CCOCC1)C1(c2ccccc2)CCCCC1 | 0.901 | 9.95% (inactive)
28 | CCCC1C2C(=O)N(c3ccccc3OCC)C(=O)C2ON1c1ccccc1 (stereo not given) | 1.1 | -9.6% (inactive)
29 | CCOC(=O)c1sc(N=NC2=C(O)CCCC2=O)c(C(=O)OCC)c1C | 0.794 | 20.6% (inactive)
30 | Cc1ccc(S(=O)(=O)N2CCC(C(=O)Nc3ccc(S(=O)(=O)N4CCCC4)cc3)CC2)cc1C | 2.22 | -122% (active)
31 | Cn1c(CCN2CCOCC2)nc2cc(NC(=O)COc3ccc(Cl)cc3)ccc21 | 0.927 | 7.3% (inactive)
32 | Cc1ccc(C)c(N2CCN(C(=O)CCc3nc(-c4ccc(Br)cc4)no3)CC2)c1 | 1.04 | -4.15% (inactive)
33 | Cc1ccc(SCCNC(=S)Nc2ccc(C)c(C)c2)cc1 | 1.46 | -45.9% (inactive)
34 | O=C(Cc1cccs1)Nc1nnc(CCc2ccccc2)s1 | 1.15 | -14.7% (inactive)
35 | Cc1ccc(NC(=O)Cn2cnc(C(=O)Nc3ccc(C)c(C)c3)n2)cc1C | 1.05 | -4.9% (inactive)
36 | COc1ccc(C(c2nnnn2Cc2cccs2)N2CCN(c3ccc(F)cc3)CC2)cc1OC (stereo not given) | 0.985 | 1.5% (inactive)
37 | COc1ccccc1C(CC(=O)Nc1ccc(C)c(C)c1)c1ccc(OC(C)C)cc1 (stereo not given) | 2.06 | -106% (active)
38 | C#CCOCCOCCOCCNc1nc(N2CCN(C(=O)CCCCCCCCCCNC(=O)[C@@H](CCSC)n3cc(CCO)nn3)CC2)nc(N2CCN(C(=O)CCCCCCCCCCNC(=O)[C@H]([C@@H](C)CC)n3cc(CCCCN=C(N)N)nn3)CC2)n1 | 22.1 | -2110% (active)
39 | C[C@H](CO)N1C[C@H](C)[C@@H](CN(C)C(=O)Nc2ccc3c(c2)OCO3)Oc2ccc(NC(=O)Nc3ccc4c(c3)OCO4)cc2C1=O | 1.75 | -74.9% (inactive)
40 | COC(=O)c1ccccc1NC(=O)CN(CCc1ccccc1)S(C)(=O)=O | 1.04 | -3.75% (inactive)
